PubChem BioAssay AID651956 (Broad Institute, 2012)
Potency and affinity values are given separately. Records with an inconclusive call do not appear.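 Rule for the calls: active = in every test run, a fitted half-maximal concentration for signal decrease at or below twice the highest tested concentration; inconclusive = runs disagree, flat 30 to 70% decrease, or poor fit; inactive = the rest.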

Experiment: miR-122 activators in hepatoma reporter cells, dose response, cell-based, Huh7 psiCHECK-miR122, Renilla luciferase, cherry-picked (AID 651956);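 note: Renilla luciferase from a miR-122 sensor reporter so lower signal means miR-122 activation; 0% = median neutral control wells and -100% = median positive control wells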
Details: 48 h; series mostly up to 35 µM; activity change, negative = signal decrease: at the top concentration

Activity change, negative = signal decrease, inactive:
C/C=C/c1ccc([C@H]2[C@@H](CO)N(C(C)=O)[C@@H]2CN(C(=O)COC)C(C)C)cc1 132%
COc1cccc(CNC(=O)C[C@@H]2CC[C@@H]3[C@H](COc4ccc(NC(C)=O)cc4C(=O)N3C)O2)c1 14.2%
C/C=C/c1ccc([C@@H]2[C@@H](CO)N(Cc3ccccn3)[C@H]2CNC(=O)CC)cc1 80.4%
O=C(Nc1ccc(CN2CCOCC2)cc1)c1ccc(-c2ccc(Cl)cc2Cl)o1 -3.51%
CCNC(=O)C[C@H]1CC[C@H]2[C@@H](COc3ccc(NC(=O)c4ccccc4)cc3C(=O)N2C)O1 36.5%
N#Cc1ccc(NC(=O)Nc2ccc(Oc3ccc(NC(=O)Nc4ccc(C#N)cc4)cc3)cc2)cc1 -58.5%
COCCNC(=O)C[C@H]1CC[C@@H]2[C@H](COc3ccc(NC(=O)C4CCOCC4)cc3C(=O)N2C)O1 -14.5%
COCC(=O)N(C[C@@H]1N[C@H](CO)[C@H]1c1ccc(-c2cccnc2)cc1)C(C)C 80%
CN(C)CCCNC(=O)C[C@@H]1CC[C@H]2[C@H](COc3ccc(NC(=O)c4cccc(F)c4)cc3C(=O)N2C)O1 -10.1%
Cc1ccc(S(=O)(=O)NCCCNS(C)(=O)=O)cc1 -0.902%
CC(C)C(=O)Nc1ccc2c(c1)C(=O)N(C)[C@@H]1CC[C@H](CC(=O)NCC3CC3)O[C@H]1CO2 -7.96%
N#CCc1c(C#N)c(N)nc(N2CCN(S(=O)(=O)c3ccccc3)CC2)c1C#N 88.6%
C[C@@H]1CN([C@@H](C)CO)C(=O)c2cccc(NC(=O)Nc3ccc4c(c3)OCO4)c2O[C@@H]1CN(C)Cc1ccc(Oc2ccccc2)cc1 -41.5%
COc1ccc(NC(=O)Cn2nnc(C(=O)NCc3ccccc3OC)c2N)cc1Cl 48.8%
CCCNC(=O)N1[C@H](CNC(C)=O)[C@H](c2ccc(C3=CCCC3)cc2)[C@@H]1CO -20%
CN1C(=O)c2cc(NC(=O)c3cccs3)ccc2OC[C@@H]2O[C@H](CC(=O)NCCN3CCCCC3)CC[C@H]21 -18.4%
COc1cccc(C(=O)Nc2ccc3c(c2)C(=O)N(C)[C@H]2CC[C@H](CC(=O)NCc4ccc(F)cc4)O[C@H]2CO3)c1 100%
Cc1nn(C)cc1NC(=O)C[C@H]1CC[C@H]2[C@H](COc3ccc(NC(=O)c4cccc(F)c4)cc3C(=O)N2C)O1 74.4%
Cc1ccnc(Nc2nc(-c3c(C)nc4sccn34)cs2)c1 -54.8%
COCC(=O)N1[C@H](CO)[C@H]2c3ccccc3N(C(=O)c3ccccc3F)C[C@H]21 -11%
C[C@@H]1CN([C@@H](C)CO)C(=O)c2cccc(NC(=O)c3ccc(-c4nccs4)cc3)c2O[C@H]1CN(C)Cc1ccc2c(c1)OCO2 28.6%
C=CCNC(=S)NNC(=O)c1cccn(Cc2ccc(Cl)c(Cl)c2)c1=O -25.4%
COc1ccc(CN2CCc3c([nH]c4ccccc34)C2)c(OC)c1C -17.6%
CCNC(=O)C[C@@H]1CC[C@H]2[C@@H](COc3ccc(NC(=O)c4ccc(C(F)(F)F)cc4)cc3C(=O)N2C)O1 -32.2%
CCn1nnnc1SCC(=O)Nc1nnc(C(C)C)s1 82.1%
CNC(=O)C[C@@H]1CC[C@H]2[C@@H](COc3ccc(NC(=O)NC(C)C)cc3C(=O)N2C)O1 91.3% [at 30 µM]
C/C=C/c1ccc([C@H]2[C@@H](CO)N(Cc3ccccn3)[C@H]2CNC(C)=O)cc1 -24.4%
CCCNC(=O)C[C@@H]1CC[C@@H]2[C@@H](COc3ccc(NC(=O)Nc4ccccc4F)cc3C(=O)N2C)O1 -17%
COC(=O)C[C@H]1CC[C@H]2[C@H](COc3ccc(NC(=O)c4cccc(F)c4)cc3C(=O)N2C)O1 220%
CCCNC(=O)C[C@H]1CC[C@@H]2[C@H](COc3ccc(NC(=O)c4cccs4)cc3C(=O)N2C)O1 115%
C/C=C/c1ccc([C@@H]2[C@H](CO)N[C@H]2CN(CC(C)C)C(=O)c2ccccn2)cc1 80%
C[C@@H]1CN([C@@H](C)CO)S(=O)(=O)c2ccc(C3=CCCC3)cc2O[C@@H]1CN(C)C(=O)c1ccc(F)cc1 -64.2%
CNC(=O)C[C@H]1CC[C@H]2[C@@H](COc3ccc(NC(=O)C4CC4)cc3C(=O)N2C)O1 43.9%
O=C(Cn1c(=O)c2ccccc2n(CC(=O)N2CCCCC2)c1=O)N1CCCCC1 -13.5%
CO[C@H]1CN(C)C(=O)c2cc(NC(=O)C3CC3)ccc2OC[C@H](C)N(CCc2ccccc2)C[C@H]1C -34.8%
COc1ccc(CN2CCN(Cc3cccn3-c3ncccn3)CC2CCO)c(C)c1C (centres undefined) -44.7%
CN(C[C@H]1N[C@@H](CO)[C@H]1c1ccc(-c2ccccc2)cc1)C(=O)C1CCC1 -22.1%
CC(C)Oc1ccc(C(CCN)C2CCCCC2)cc1 (centres undefined) -110%
CN1C(=O)c2cc(NC(=O)c3ccc4c(c3)OCO4)ccc2OC[C@@H]2O[C@@H](CC(=O)O)CC[C@@H]21 155%
